# Data as given in PubChem BioAssay (Tox21).
# Records with an inconclusive call do not appear. Where a call stands in place of a potency, no number is given. Unmarked numbers belong to inactive results. Calls of active or inactive are those of the source. Calls follow the shape of the dose curve; as a rule, active = well fitted cell-killing curve with a large enough effect in the repeat runs; inconclusive = weak or mixed curves, or effect the other way; inactive = flat fitted curve, though single readings scatter. Non-standard residues stand in square brackets, D forms with d. Residues, ends and D or L forms follow the SMILES beside them. *: point of attachment. Sta = CC(C)C[C@H](N)[C@@H](O)CC(=O)O; Isovaleryl = CC(C)CC(=O)*
# Test: qHTS RealTime-Glo MT Cell Viability Assay in HepG2 cells - 0 hour (AID 1224889); also: nearly all actives have a fitted effect of over 50% in size
# Details: RealTime-Glo luminescence; series mostly up to 76.8 µM
# Outline: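 HepG2 suspension premixed with RealTime-Glo reagents is plated at 600 cells per well and left 5 h at 37 C/5% CO2. Compounds in DMSO then go in, and bioluminescence reflecting viable cell number is recorded over 40 h.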
Structure (SMILES),Potency,"activity change, negative = cytotoxicity"
CC(C)CC(=O)N[C@H](C(=O)N[C@H](C(=O)N[C@@H](CC(C)C)[C@@H](O)CC(=O)N[C@@H](C)C(=O)N[C@@H](CC(C)C)[C@@H](O)CC(=O)O)C(C)C)C(C)C (Isovaleryl-VV[Sta]A[Sta]-OH),inactive,
CCCCCCC(=O)c1ccccc1,inactive,
CNC(=O)c1c(I)c(NC(C)=O)c(I)c(C(=O)O)c1I,inactive,
CCCCCCCCCCCCCC(=O)OCC,inactive,
C=CCN(CC=C)CC=C,inactive,
O=C(O)CCC(=O)Nc1ccc(S(=O)(=O)Nc2nccs2)cc1,inactive,
CC(O)C(CO)C(C)O (stereo unspecified),inactive,
O=C(O)/C=C(\CC(=O)O)C(=O)O,inactive,
CC(=O)Nc1ccc(S(=O)(=O)Nc2cc(C)on2)cc1,inactive,
C[C@@H](CN1CC(=O)NC(=O)C1)N1CC(=O)NC(=O)C1,inactive,
CCN(CC)CC,inactive,
CCCCCCCCOCCC#N,inactive,
CC/C=C/CCCCCCCCCCOC(C)=O,inactive,
CC/C=C\CCOC(=O)c1ccccc1,inactive,
COC(=O)c1ccc(C(=O)O)cc1,inactive,
COC(=O)C(c1ccccc1Cl)N1CCc2sccc2C1 (stereo unspecified),inactive,
CCCCOCCCC,inactive,
Cc1ccc2ccccc2n1,inactive,

Structure (SMILES),Potency,"activity change, negative = cytotoxicity"
CC(C)(C)c1ccc(N)cc1,inactive,
Cc1ccccc1OCC(=O)O,inactive,
O=C(O)Cc1c(Cl)ccc(Cl)c1Cl,inactive,
CCCCCCCCCCCCCCBr,inactive,
C=C(C)C(=O)OCCOC1CC2CC1C1C=CCC21 (stereo unspecified),inactive,
CCCCCCCC(=O)N(C)C,inactive,
COC(=O)/C=C(\C)CCC=C(C)C,inactive,
Clc1cc(Cl)c(Cl)c(Cl)c1Cl,inactive,
CCCc1ncc(C(=O)O)s1,inactive,
Cc1cc(C)c(N)c(Cl)c1,inactive,
CC(C)C(=O)Nc1cccc(C2CN3CCSC3=N2)c1 (stereo unspecified),inactive,
CCO/C=C1\N=C(c2ccccc2)OC1=O,inactive,
CC(C)(C)C(=O)NCCCC(=O)O,inactive,
C=CCCCCCCCCCCCCCC,,10.7% [at 15.8 µM]
Clc1ccc2c(c1)Nc1ccccc1S2,inactive,
Cc1ccc2cccnc2c1,inactive,
Cc1ccc(OC(=O)CC(C)C)cc1,inactive,
CC(=O)c1c(C)cc(C(C)(C)C)cc1C,inactive,
